High-throughput results: PubChem, several laboratories
NR3A LBD binder: binders of NR3A ligand-binding domain, primary screen, biophysical, differential scanning fluorimetry, uHTS. Glutamate receptor ionotropic, NMDA 3A (GRIN3A) ligand-binding domain. NR3A LBD differential scanning fluorimetry, Tm shift; 0% = protein alone, 100% = glycine-bound protein. Tm shift relative to glycine control, % at 25 µM. actives 2.5% (n = 340,000). AID 1259313, 2017;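 active means melting temperature shift of at least 10% of the positive control shift, at one fixed dose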
Mot1-301 SUMO: yeast Mot1-301 growth rescue at high temperature, primary screen, SUMOylation pathway inhibitor project, S. cerevisiae, ATP luminescence, 38.5C; S. cerevisiae Mot1-301 growth rescue; percent above DMSO median, 100 means doubled; growth rescue, % at 18.8 µM; actives 1% (n = 320,000);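 active means every valid replicate shows activation above 250% relative to neutral control wells; inactive means the rest, any valid replicate at or below 250%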;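 further: OY570 slx delta 5 strain wells were the positive control but not used for scaling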
AI-2 QS modul: Vibrio harveyi AI-2 quorum sensing modulators, primary screen, JMH597 strain, luminescence/OD600 ratio; Vibrio harveyi JMH597 AI-2 luminescence/OD600 ratio, 9 h; active compounds read low; strain lacks LuxN and CqsS sensors; 0 = neutral-control median; actives 0.4% (n = 300,000); activity change, % at 7.5 µM; in the data active means activity change below about -75%, passing the limit was not always enough;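 further: luminescence divided by OD600 gain over 9 h not by final OD600 alone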
Cardio protect: cardioprotection against H2O2-induced cell death, primary screen, uHTS, H9c2 cells, ATPLite luminescence | H9c2 cardiomyocytes, H2O2 injury protection, 2 h | protection from H2O2 cell death, % at 20 µM | actives 0.63% (n = 360,000);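 active means compounds giving at least 50% protection of heart cells from peroxide-induced death in the single-dose screen, raw or plate-pattern-corrected value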;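 further: 0% = DMSO wells with peroxide and 100% = DMSO wells without peroxide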
AHR act: AHR activators, primary screen, cell-based, luminescence, luciferase reporter, human | actives 2.5% (n = 320,000) | AID 2796, 2010 | AHR-responsive luciferase reporter cells | activation, % at 5 µM | Aryl hydrocarbon receptor (Homo sapiens), P35869; in the data active means activation above about 47%;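 further: 0% = vehicle wells and 100% = reference agonist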
NTR1 agonist: agonists of human NTR1, primary screen, imaging, U2OS cells, beta-arrestin-GFP, high content; NTR1-U2OS beta-arrestin-GFP spot imaging, agonist mode; actives 0.17% (n = 330,000); AID 493036, 2011; activation, % at 20 µM;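 active means activation at or above 40% of the spot to cytoplasm intensity ratio, with at least 20 cells analyzed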;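 further: 0% = DMSO without peptide and 100% = 100 nM NTR1 peptide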
Target sequence (P30989 whole entry, looked up): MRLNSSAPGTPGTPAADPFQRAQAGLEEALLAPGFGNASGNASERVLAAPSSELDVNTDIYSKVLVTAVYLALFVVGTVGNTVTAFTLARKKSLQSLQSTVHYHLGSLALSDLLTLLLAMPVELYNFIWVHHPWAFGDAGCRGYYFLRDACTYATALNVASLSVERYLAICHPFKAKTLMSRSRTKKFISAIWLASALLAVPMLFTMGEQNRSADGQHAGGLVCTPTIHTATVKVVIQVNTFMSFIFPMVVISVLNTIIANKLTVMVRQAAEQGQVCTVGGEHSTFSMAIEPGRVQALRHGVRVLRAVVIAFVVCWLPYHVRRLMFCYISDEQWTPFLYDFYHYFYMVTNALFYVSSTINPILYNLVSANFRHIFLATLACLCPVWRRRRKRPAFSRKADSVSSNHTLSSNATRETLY
JMH597 growth rt: Vibrio harveyi growth inhibition, confirmation, counter-screen for AI-2 quorum sensing project, JMH597 strain, OD600 absorbance. actives 1% (n = 750). AID 2726, 2010. shares compounds with AI-2 QS modul. growth inhibition, % at 7.5 µM. 9 h; lacks LuxN and CqsS sensors;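 active means every replicate shows growth inhibition above 50%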
BB721 lum counter: luminescence inhibition in constitutive-on V. harveyi, confirmation, counter-screen for LuxS inhibitor project, strain BB721, luminescence readout. AID 2727, 2010. shares compounds with AI-2 QS modul. Vibrio harveyi BB721 luminescence, 9 h. actives 95% (n = 750). inhibition, % at 7.5 µM;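 active means inhibition above about 80% in every replicate, not just on average, limit read from the data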
BB721 growth rt: growth inhibition of V. harveyi BB721, confirmation, cytotoxicity control for AI-2 quorum sensing inhibitors, strain BB721, absorbance OD600 | shares compounds with AI-2 QS modul | Vibrio harveyi BB721 growth, 9 h | growth inhibition, % at 7.5 µM | actives 3% (n = 750);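 active means every replicate shows growth inhibition above 50%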
AI-2 QS JMH597: Vibrio harveyi AI-2 signaling luminescence modulation – JMH597 strain, confirmation; shares compounds with AI-2 QS modul; Vibrio harveyi JMH597 AI-2 quorum sensing luminescence, 9 h; luxN and CqsS knockout, AI-2 only; inhibition, % at 7.5 µM; actives 97% (n = 750); AID 2736, 2010;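 active means every replicate shows more than 75% inhibition of signal versus neutral control wells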
Numbers without * were called inactive; u = inconclusive; x = no result shown. An excerpt weighted towards active compounds, which were near 6.2% of everything screened.

SMILES | NR3A LBD binder | Mot1-301 SUMO | AI-2 QS modul | Cardio protect | AHR act | NTR1 agonist | others
CC(=O)[C@H]1CC[C@H]2[C@@H]3CC[C@H]4C[C@H](O)CC[C@]4(C)[C@H]3C(=O)C[C@]12C | 0 | 77 | 20 | 5 | -4 | 3
CCC(C)(O)C(=O)OC1C(=O)OC2CC3C(C)=CC(O)C(O)C3(C)C3C4(O)OCC23C1C(C)C4O (stereo not given) | x | x | x | -6 | x | x
CCN1CCN(c2nc3c(c(=O)[nH]2)CCCC3)CC1 | 0 | 1 | 12 | 62* | 2 | 0
CC(N)Cc1c[nH]c2ccc(O)cc12 (stereo not given) | -1 | x | x | -6 | x | x
Cc1ccc2c(c1)CC1(CN2C)C(=O)NC(=O)N(C(C)C)C1=O (stereo not given) | -2 | 4 | 32 | 3 | 26 | -2
COC(=O)C(O)(c1ccc(NC(=O)Oc2ccccc2)cc1)C(F)(F)F (stereo not given) | -7 | -1 | -76* | -7 | 1 | 0
O=C(c1ccc(-c2ccccc2)cc1)C1CCCN(Cc2ccn[nH]2)C1 (stereo not given) | 0 | 6 | -84* | 4 | 25 | 2 | JMH597 growth rt=3;BB721 lum counter=84*;BB721 growth rt=14;AI-2 QS JMH597=91*
O=c1c2ccccc2[se]n1-c1ccccc1 | 32* | -36 | u | -44 | 0 | -2
COc1cc2c(cc1OC)C13CCN4C=C5CCOC6CC(=O)N2C1C6C5CC43 (stereo not given) | 1 | x | x | 5 | x | x
O=c1c2ccccc2nc(-c2ccccc2)n1-c1ccccc1 | 1 | 0 | 14 | 7 | 0 | -1
O=C(COC(=O)Cc1ccccc1)Nc1ccc(SC(F)F)cc1 | -1 | -6 | -91* | 1 | 1 | -1 | JMH597 growth rt=30;BB721 lum counter=94*;BB721 growth rt=-39;AI-2 QS JMH597=99*
CN1C(=O)C(c2ccc([N+](=O)[O-])cc2[N+](=O)[O-])C(=O)N(C)C1=O | 10* | -6 | 16 | 0 | 11 | 1
CCOC(=O)c1cnc(SCc2ccc(Cl)c(Cl)c2)nc1N1CC1 | -3 | x | x | -8 | x | x
CNc1cc(Cl)c2nonc2c1[N+](=O)[O-] | 2 | x | -90* | -20 | x | x
O=C(c1cc2cc(Cl)ccc2[nH]1)N1CCC2(CC1)OCCO2 | 8 | 14 | -84* | -3 | 39 | 1 | JMH597 growth rt=18;BB721 lum counter=96*;BB721 growth rt=15;AI-2 QS JMH597=98*
Cc1cc(N(CCCl)CCCl)ccc1/C=N/NC(=O)c1ccco1 | -1 | -9 | 29 | 5 | 16 | 2
COc1ccc(-n2c(/C=C/c3ccc(O)c(O)c3)nc3ccccc3c2=O)cc1 | 7 | 4 | 19 | 57* | 17 | 3
O=C(Nc1ccc(Cl)cc1)O/N=C(\c1ccccc1)c1ccccn1 | 11* | 0 | 11 | 2 | 1 | -1
Cc1nc2ccccn2c1P(=S)(c1ccccc1)c1ccccc1 | x | x | x | -6 | x | x
